According to PubChem BioAssay (Tox21):
Results filed as inconclusive are left out. Entries that show only a call come without a potency. Calls of active or inactive are those of the source. The call rests on the fitted dose curve; in most records, active means well fitted cell-killing curve with a large enough effect in the repeat runs; inconclusive means weak or mixed curves, or effect the other way; inactive means flat fitted curve, though single readings scatter.

Assay: Human pregnane X receptor (PXR) small molecule agonists, qHTS cell viability counter screen (AID 1346977); further: nearly all actives have a fitted effect of over 50% in size
Conditions: PXR-Luc HepG2 viability, CellTiter-Fluor, 24 h; series mostly up to 92.4 µM
Description: U.S. Tox21 Program National Center for Advancing Translational Sciences [NCATS] NIH Chemical Genomics Center [NCGC] U.S. Environmental Protection Agency [EPA] National Institutes of Environmental Health Sciences [NIEHS] National Toxicology Program [NTP] U.S. Food and Drug Administration [FDA] Tox21 Assay Overview: The human pregnane X receptor (hPXR) regulates the expression of several drug metabolizing enzymes and induction of these proteins is a major mechanism for developing drug resistance in cancer. One such key enzyme catalyzing the drug metabolism is cytochrome P450 3A4 (CYP3A4). Changes in CYP3A4 expression affect drug metabolism, thereby reducing the therapeutic efficacy and altering toxicological response to a drug and which finally causes adverse drug interaction. To screen Tox21 libraries for compounds that activate hPXR-mediated CYP3A4 gene expression, PXR-Luc HepG2 cells were used. Also cytotoxicity of the compounds was tested in parallel by measuring the cell viability using CellTiter-Fluor assay system in the same wells.
Tox21 Assay Protocol Summary: PXR-Luc HepG2 cells were dispensed at 2,000 per well in 5uL of assay medium containing 5% charcoal-stripped FBS into white solid bottom 1536-well plates (Corning Life Sciences, Corning, NY) using a Multidrop Combi (Thermo Scientific, Waltham, MA) dispenser. The assay plates were incubated at 37 C and 5% CO2 for 5hr, and then 23nL of compounds dissolved in DMSO and positive control were transferred using a Pintool station (Wako, San Diego, CA). The assay plates were incubated at 37C and 5% CO2 for 24hr. For cytotoxicity read, after 23hr incubation at 37C, 1uL CellTiter-Fluor reagent (Promega Corporation, Madison, WI) was added to each well of the assay plates using Flying Reagent Dispenser (FRD, Aurora Discovery, San Diego, CA). After 1hr incubation at 37C and 5% CO2, the fluorescence signal was quantified using a ViewLux plate reader (PerkinElmer, Shelton, CT).
In the case of `CCOC(C)(C)C`, the Potency is reported as “inactive”. With `CC(=O)OCC(=O)[C@@]1(O)CC[C@H]2[C@@H]3CCC4=CC(=O)CC[C@]4(C)[C@H]3C(=O)C[C@@]21C` the Potency was “inactive”. For `O=C(O)CCCc1ccccc1`, the Potency was “inactive”. In the case of `CC(=O)OC/C=C(\C)CC/C=C(\C)CCC=C(C)C`, the Potency is reported as “inactive”. In the case of `COc1nc(N)nc2c1ncn2[C@@H]1O[C@H](CO)[C@@H](O)[C@@H]1O`, the Potency is reported as “inactive”. In the case of `CC(C)(O)C(=O)c1ccccc1`, the Potency is reported as “inactive”. For `CN1CCN(c2cc3c(cc2F)c(=O)c(C(=O)O)cn3-c2ccc(F)cc2)CC1`, the Potency was “inactive”. For `O=C1CC2CC1C1CCCC21` (stereo not given), the Potency was “inactive”. For `CCOC(=O)c1ccc(C)cc1`, the Potency was “inactive”. With `COC(=O)CC(C)=O` the Potency was “inactive”. With `C=C[Si](OC(=C)C)(OC(=C)C)OC(=C)C` the Potency was “inactive”. In the case of `CC(C)CNCC(C)C`, the Potency is reported as “inactive”. In the case of `CC(C)(c1ccc(O)cc1)c1ccc(O)cc1`, the Potency is reported as “inactive”. For `C=CCCCCCCCCC=O`, the Potency was “inactive”. With `NC(CSCC(=O)O)C(=O)O` (stereo not given) the Potency was “inactive”. For `CCN1CCC[C@H]1CNC(=O)c1cc(S(N)(=O)=O)ccc1OC`, the Potency was “inactive”. For `c1ccc(CC2=NCCN2)cc1`, the Potency was “inactive”. With `CC1=CC(C)C(C=O)CC1` (stereo not given) the Potency was “inactive”. In the case of `C=C(C)CS(=O)(=O)O`, the Potency is reported as “inactive”. In the case of `CC(=O)CC(C)(C)C1CCCCC1`, the Potency is reported as “inactive”. With `CCO[Si](CCC1CCC2OC2C1)(OCC)OCC` (stereo not given) the Potency was “inactive”. For `CC(C[N+](C)(C)C)OC(N)=O` (stereo not given), the Potency was “inactive”. For `COCCc1ccc(OCC(O)CNC(C)C)cc1` (stereo not given), the Potency was “inactive”. With `Cc1cnc(NS(=O)(=O)c2ccc(N)cc2)nc1` the Potency was “inactive”. For `O=c1[nH]c(=O)n([C@H]2C[C@H](O)[C@@H](CO)O2)cc1I`, the Potency was “inactive”. In the case of `Nc1c2c(nc3ccccc13)CCCC2O` (stereo not given), the Potency is reported as “inactive”. In the case of `C/C=C(\C)C#N`, the Potency is reported as “inactive”. With `CC(C)(O)C#CC(C)(C)O` the Potency was “inactive”. For `NC(=O)c1ccc([N+](=O)[O-])cc1`, the Potency was “inactive”. With `CCCN(CCC)CCc1cccc2c1CC(=O)N2` the Potency was “inactive”. In the case of `OC[C@]1(O)OC[C@@H](O)[C@H](O)[C@@H]1O`, the Potency is reported as “inactive”. For `O=C(CCCN1CCN(c2ccccn2)CC1)c1ccc(F)cc1`, the Potency was “inactive”. For `COC(=O)c1cc(C(=O)OC)cc(S(=O)(=O)O)c1`, the Potency was “inactive”. With `Nc1cc(=O)[nH]c(N)n1` the Potency was “inactive”. For `COC(=O)CCSCCC(=O)OC`, the Potency was “inactive”. With `Cc1ccc(Cl)cc1Cl` the Potency was “inactive”. With `O=C1NC(=O)[C@@]2(CCOc3ccc(F)cc32)N1` the Potency was “inactive”. In the case of `CCS(=O)(=O)c1ccc(OC)c(C(=O)OC)c1`, the Potency is reported as “inactive”. For `C=C1CC[C@H]2C[C@@H]1C2(C)C`, the Potency was “inactive”. With `NS(=O)(=O)c1cc(C(=O)NN2C[C@H]3[C@H]4CCC(C4)[C@H]3C2)ccc1Cl` the Potency was “inactive”.
